# A selection: hits, their analogues and other compounds. The true share with any hit is near 6.6%.
# KB-3-1 tox: qHTS assay for MDR1-selective chemotherapeutics: Primary screen using the parental adenocarcinoma cell KB-3-1 | KB-3-1 viability, CellTiter-Glo ATP luminescence, 72 h | actives 1.4% (n = 400,000) | AID 1347075, 2019 | Potency, µM (highest dose often 46.1 µM), usual class: cytotoxic; also: nearly all actives have a fitted effect of over 60% in size
#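 Parental KB-3-1 adenocarcinoma cells in phenol-red-free DMEM with 10% FBS were pin-treated with compounds at several concentrations, incubated 72 h at 37 °C, and viability read by CellTiter-Glo luminescence; concentration-effect curves were fitted after normalization.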
# PTAP TSG101 blk: qHTS Assay for Iinhibitors of HIV-1 Budding by Blocking the Interaction of PTAP/TSG101 | Tumor susceptibility gene 101 protein (Homo sapiens), Q99816 | Fluorescence polarization, FITC-PTAP peptide / Tsg101 binding | Potency, µM (top dose mostly 115 µM), hits mostly inhibitors | 340,000 tested, under 10 active | AID 493005, 2010; active = well fitted inhibition curve with a large enough effect in the main read-out, with a control signal flat, not every such curve was filed as active; inconclusive = small, poorly fitted or top-dose-only effect, or effect the other way, or a change in a side signal; inactive = no such curve, though single readings can be large or run the other way
# Target sequence (Q99816 whole entry, looked up): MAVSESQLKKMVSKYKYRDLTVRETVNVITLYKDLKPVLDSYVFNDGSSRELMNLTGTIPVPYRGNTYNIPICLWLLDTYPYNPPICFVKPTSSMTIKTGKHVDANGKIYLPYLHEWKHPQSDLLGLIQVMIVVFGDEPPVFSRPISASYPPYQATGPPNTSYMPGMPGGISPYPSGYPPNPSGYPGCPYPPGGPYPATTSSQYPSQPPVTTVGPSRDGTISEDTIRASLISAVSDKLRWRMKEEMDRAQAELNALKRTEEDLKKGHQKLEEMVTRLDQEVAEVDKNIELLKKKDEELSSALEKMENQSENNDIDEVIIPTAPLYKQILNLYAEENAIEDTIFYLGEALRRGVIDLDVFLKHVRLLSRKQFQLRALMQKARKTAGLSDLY
#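 FP read-out: FITC-PTAP peptide, 50 nM final, binding Tsg101 binding domain, 10 uM final; 20 min, r.t.; 10 mM HEPES pH 7.5, 0.15 M NaCl, 0.01% Tween 20, 3 mM EDTA, 0.1 mM TCEP.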
# MCF10A rereplic: A quantitative high throughput screen for small molecules that induce DNA re-replication in MCF 10a normal breast cells; AID 624296, 2012; Potency, µM (highest dose often 46.1 µM), most hits filed as activators; MCF 10A DNA re-replication, Hoechst nuclear intensity, 48 h; actives 2.9% (n = 350,000); also: nearly all actives have a fitted effect of over 50% in size
# SW480 rereplic: A quantitative high throughput screen for small molecules that induce DNA re-replication in SW480 colon adenocarcinoma cells. SW480 DNA re-replication, Hoechst DNA content imaging, 48 h. Potency, µM (highest dose often 46.1 µM), most hits filed as activators. actives 1.8% (n = 340,000); also: nearly all actives have a fitted effect of over 55% in size
#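 Treated cells incubate 48 hr (37 C, 5% CO2), are stained 40 min with Hoechst, and nuclear fluorescence is enumerated; a rise in nuclei with high DNA signal marks re-replication.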
# RGS4 inhibitor: Inhibitors of Regulator of G Protein Signaling (RGS) 4: qHTS. Regulator of G-protein signaling 4 (Homo sapiens), P49798. Potency, µM (doses to about 114 µM), hits mostly inhibitors. actives 0.039% (n = 390,000). Transcreener GDP fluorescence polarization, RGS4-accelerated GTP hydrolysis; also: nearly all actives have a fitted effect of over 75% in size
# Target sequence (P49798 whole entry, looked up): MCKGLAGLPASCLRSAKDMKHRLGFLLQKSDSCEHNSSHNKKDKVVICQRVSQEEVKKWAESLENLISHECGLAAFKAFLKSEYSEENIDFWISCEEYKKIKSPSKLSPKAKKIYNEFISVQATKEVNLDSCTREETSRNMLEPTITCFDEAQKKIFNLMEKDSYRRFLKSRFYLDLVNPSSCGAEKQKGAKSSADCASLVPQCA
#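 MLSMR compounds (23 nl, pin-transferred) preincubated 10 min at room temperature with a 500nM (2x) first reagent, then RGS4 at 900nM (2x) plus Transcreener GDP mix added; fluorescence polarization (620/688 nm) read before and after 90 min at 30 °C.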
# KB-V1 cytotox: qHTS assay for MDR1-selective chemotherapeutics: Primary screen using the drug-selected MDR subline cells KB-V1; actives 3.4% (n = 400,000); AID 1347076, 2019; Potency, µM (top dose mostly 46.1 µM), usual class: cytotoxic; KB-V1 MDR cells viability, CellTiter-Glo, 72 h; also: nearly all actives have a fitted effect of over 60% in size
#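 Cytotoxicity toward P-gp-expressing KB-V1 cells was determined as loss of CellTiter-Glo luminescence after 72 h at 37 degrees C. Compounds were tested in quantitative HTS format across a concentration range, with curves fitted to normalized data.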
# Hits are given with their value; n = inactive; u = inconclusive; x = no result given; ! = repeats disagree; [ ] = another dose, or the depositor's remark. Unless noted, calls follow the shape of the dose curve; as a rule, active = well fitted curve in the direction sought with a large enough effect; inconclusive = small, poorly fitted or top-dose-only effect, or another doubt; inactive = no such curve, though single readings can be large; an effect the other way counts as inactive or inconclusive.
SMILES,KB-3-1 tox,PTAP TSG101 blk,MCF10A rereplic,SW480 rereplic,RGS4 inhibitor,KB-V1 cytotox
Cc1cc(OCc2nc(N)nc(N)c2-c2ccc(Cl)c(Cl)c2)ccc1[N+](=O)[O-],2.1µM,n,u,u,n,1µM
CCOC(=O)/C=c1\s/c(=C\c2ccc3cc(OC)ccc3c2)c(=O)n1CC(=O)NCC1CCCO1 (configuration not stated),20.6µM,u,11.6µM,n,n,18.4µM
Cc1cc2nc(CCN(Cc3cccnc3)C(=S)Nc3ccccc3)[nH]c2cc1C,n,n,16µM,n,n,u
Cc1cc(=O)[nH]c2nnc(SCc3cccc(C(F)(F)F)c3)n12,x,x,x,x,n,x
CC1CCN(S(=O)(=O)c2ccc3c(c2)c(=O)c(C(=O)NCc2cccs2)cn3C)CC1,n,n,n,n,n,n
Cc1ccc(C)c(NC(=O)/C(C#N)=C/c2ccc(C(C)C)cc2)c1,n,x,x,x,n,n
CCOc1ccc(N(CC(=O)Nc2ccccc2CC)S(=O)(=O)c2c(C)noc2C)cc1,x,x,x,x,n,x
CCOC(=O)c1cnc2c(OC)cccc2c1Nc1ccc2c(c1)OCCO2,u,n,u,u,n,13µM
COc1cc(Cn2c3ccc(NC(=O)NCc4ccc(F)cc4)cc3c(=O)n2C)ccc1F,9.2µM,x,x,x,x,n
COc1ccc(OCCCCN(C)Cc2ccccc2)cc1,n,n,u,n,n,n
CCOC(=O)/C=c1\s/c(=C\c2ccc(-c3ccccc3)cc2)c(=O)n1CC(=O)NCc1ccc2c(c1)OCO2,u,n,u,u,n,n
COCCOC(=O)C1=C(C)NC(C)=C(C(=O)OC/C=C/c2ccccc2)C1c1cccc([N+](=O)[O-])c1 (configuration not stated),x,x,n,30µM,n,x
O=S(=O)(c1ccccc1)N(CC1CO1)c1cccc2ccccc12 (configuration not stated),n,n,u,21µM,n,n
CC(C)(C)OC(=O)NCC(=O)Oc1cc2oc(=O)cc(-c3ccccc3)c2cc1Cl,n,n,23µM,21µM,n,n
O=C(CCc1nc2cccnc2n1Cc1cccs1)Nc1cccc(Cl)c1,n,x,x,x,n,n
COc1ccccc1-c1nnc2sc(-c3cc4ccccc4o3)nn12,0.517µM,n,2.91µM,2.59µM,n,u
Cn1c(=O)c2c(nc(N3CCOCC3)n2Cc2ccc(Br)cc2)n(C)c1=O,n,x,x,x,n,u
COc1ccc(C(=O)CN2C3=NCCCN3c3ccccc32)cc1OC,n,n,n,0.259µM,n,n
CCOC(=O)N1CCN(c2nc3ccccc3nc2C(C#N)S(=O)(=O)c2ccc(C)cc2)CC1 (configuration not stated),n,u,n,n,n,3.66µM
COc1cc(NC(=O)c2ccco2)c(C(=O)OCC(=O)c2c[nH]c3ccccc23)cc1OC,n,n,23.1µM,u,n,n
Cn1c(=O)cc(SCC(=O)NCc2ccc(F)cc2)c2ccccc21,u,n,15µM,n,n,n
Cc1ccc(C)c(N=Nc2nc3ccccc3n2C)c1,n,n,u,u,n,15µM
Cc1ccc(S(=O)(=O)N2CCN(S(=O)(=O)N3CCC(C)CC3)CC2)cc1C,n,n,18µM,n,n,n
CN(CC(=O)Nc1ccc(Cl)cc1)CC(=O)Nc1sc2c(c1C(N)=O)CCC2,n,x,x,x,x,n
CC(C)C(=O)OCc1cc(=O)n2nc(C3CC3)sc2n1,n,x,x,x,n,n
SMILES,KB-3-1 tox,PTAP TSG101 blk,MCF10A rereplic,SW480 rereplic,RGS4 inhibitor,KB-V1 cytotox
CC(=O)c1cccc(NC(=O)Cn2nc(C)n3cccc3c2=O)c1,n,x,x,x,n,n
CCN1c2ccccc2-c2nc(SCC(=O)Nc3cccc(C)c3C)ncc2S1(=O)=O,n,x,x,x,n,n
C=CCOC(=O)C1=C(C)NC(SC)=C(C#N)C1c1cccs1 (configuration not stated),12µM,n,u,u,n,6.5µM
O=C1OC(N2C(=O)CC[C@H]2C(=O)Nc2cccc(F)c2)c2ccccc21 (some centres not stated),n,n,n,4.11µM,n,n
CCOc1ccc(NC(=O)C(C)n2c(=O)cc(C)c3c(C)nn(-c4ccccc4)c32)cc1 (configuration not stated),n,x,x,x,n,n
Fc1cccc(Cl)c1CNCCSc1nnnn1-c1ccccc1,n,x,x,x,n,n
O=C(CSc1nc2ccccc2c(=O)[nH]1)c1ccc(O)c(O)c1,u,n,n,n,n,18.4µM
N#Cc1c(NC(=O)c2ccc(Cn3cc(Br)cn3)o2)sc2c1CCCCCC2,u,n,u,n,u,2.6µM
O=C(NC1CCCCC1)C(c1cccs1)N(C(=O)C(F)(F)F)c1ccccc1 (configuration not stated),n,n,15µM,u,n,n
Cc1ccsc1/C=N/NC(=O)c1cc(-c2ccncc2)nc2ccccc12,1.2µM,n,0.73µM,1.5µM,n,u
O=C(Nc1ccc2c(c1)OCO2)c1cc(-c2ccncc2)nc2ccccc12,u,n,18µM,u,n,u
Cc1ccnc(NC(=S)N2CCN(c3cccc(N(C)C)c3)CC2)c1,n,x,x,x,x,n
CC(=O)Nc1ccc(S(=O)(=O)Nc2cccc(-c3ccc(N4CCC(C)CC4)nn3)c2)cc1,n,x,x,x,n,n
O=C(c1ccc2c(=O)n(CC3CCCO3)c(=S)[nH]c2c1)N1CCN(C(=O)c2ccco2)CC1 (configuration not stated),x,x,x,x,n,x
Cc1cc(C(=O)N/N=C/c2ccc([N+](=O)[O-])cc2)c2ccccc2n1,5.8µM,n,u,13µM,n,n
c1c2c(cc3sc(N4CCCCC4)nc13)OCO2,9.2µM,n,n,n,n,u
CCOc1ccccc1N1CCN(C(=O)CC(C)C)CC1,n,n,n,n,n,23µM
C#CCN1C=C(C(=O)OCC)C(C)N(Cc2ccccc2I)S1(=O)=O (configuration not stated),n,n,23µM,1.3µM,n,n
CC[C@@H](C)[C@@H](C(=O)Nc1ccc(C)cc1)N1Cc2ccccc2C1=O,n,x,x,x,n,n
CN(C)CCC(=O)N1C/C(=C/c2ccccc2)C(=O)/C(=C\c2ccccc2)C1,n,n,n,u,u,n
